The values that follow come from PubChem BioAssay.

The nature of assay [1]: resazurin metabolic signal in HepG2 cells – cell-based, resazurin fluorescence, 24 h, PK04 Diversity Set, profiling panel (AID 1172). Note: test concentration not given here. The settings on record: HepG2 viability, higher = more signal.
Assay [2] can be described thus: budding yeast growth changes without added modifier – OD600, strain BY4716, 24 h, basal condition, primary screen (AID 1173). The conditions noted are these: S. cerevisiae BY4716 growth, OD600, 24 h; higher = more signal, called active from +8 up or from −8 down.
Assay [3] is described as follows: viability profiling in MM1S myeloma cells – cell-based, resazurin fluorescence, basal, 24 h, PK04 Diversity Set, profiling panel (AID 1174).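 Note: MM1S multiple myeloma cell line; test concentration not given here.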 The conditions noted are these: higher = more signal, called active from +8 up or from −8 down.
The target of assay [4] is Dihydroorotate dehydrogenase (quinone), mitochondrial (Plasmodium falciparum (isolate 3D7)) (UniProt Q08210). Put plainly: inhibition of P. falciparum DHODH – biochemical, C-terminal His tag, absorbance 600 nm, primary screen (AID 1175).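 Note: recombinant parasite enzyme with a five histidine tag at its C terminus; test concentration not given here.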 The settings on record: PfDHODH enzyme, DCIP absorbance 600 nm; higher = more signal, called active from +8 up or from −8 down.
Assay [5] can be described thus: inhibition of PAO1 biofilm formation – strain PAO1, LB-PBS medium, absorbance 600 nm, primary screen (AID 1176). Note: test concentration not given here. The conditions noted are these: P. aeruginosa PAO1 growth/biofilm, A600, 12 h; higher = more signal.
Assay [6] can be described thus: growth modulation of vineyard yeast isolate – strain RM11-1a, OD600, basal, 24 h, primary screen (AID 1177).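 Note: cultures grown under basal conditions with no added stressor; test concentration not given here.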 The conditions noted are these: S. cerevisiae RM11-1a growth, OD600, 24 h; higher = more signal, called active from +8 up or from −8 down.
Assay [7] is described as follows: growth of efflux-deficient E. coli DRC39 – strain DRC39, OD650, 24 h, E. coli filamentation inducers, primary screen (AID 1178).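 Note: growth measured as culture turbidity by optical density at 650 nm; test concentration not given here.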 The settings on record: E. coli DRC39 acrAB, higher = more signal, called active from +8 up or from −8 down.
A short description of assay [8]: growth of efflux-deficient E. coli DRC39 – strain DRC39, OD650, 48 h, E. coli filamentation inducers, primary screen (AID 1179).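 Note: screen aims at cell division blockers that make cells filament.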 The conditions noted are these: E. coli DRC39 delta-acrAB growth, higher = more signal, called active from +8 up or from −8 down.
Assay [9] in a line: viability profiling in RPMI8226 myeloma cells – cell-based, resazurin fluorescence, basal, 24 h, PK04 Diversity Set, profiling panel (AID 1180).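 Note: RPMI8826 multiple myeloma cell line at 5000 cells per well; test concentration not given here.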 The settings on record: higher = more signal.
Assay [10] concerns the target E3 ubiquitin-protein ligase XIAP (Homo sapiens) (UniProt P98170). Put plainly: small molecules binding XIAP protein – biophysical, small-molecule microarray, fluorescence 635 nm, primary screen (AID 1181).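 Note: score merges 667 nm emission and signal to noise over triplicate slides.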 The conditions noted are these: higher = more signal.

Activity calls are given as the source filed them. Unless noted, the rule behind the calls is not given here.

Chain of Dihydroorotate dehydrogenase (quinone), mitochondrial (Plasmodium falciparum (isolate 3D7)) (Q08210 whole entry, looked up): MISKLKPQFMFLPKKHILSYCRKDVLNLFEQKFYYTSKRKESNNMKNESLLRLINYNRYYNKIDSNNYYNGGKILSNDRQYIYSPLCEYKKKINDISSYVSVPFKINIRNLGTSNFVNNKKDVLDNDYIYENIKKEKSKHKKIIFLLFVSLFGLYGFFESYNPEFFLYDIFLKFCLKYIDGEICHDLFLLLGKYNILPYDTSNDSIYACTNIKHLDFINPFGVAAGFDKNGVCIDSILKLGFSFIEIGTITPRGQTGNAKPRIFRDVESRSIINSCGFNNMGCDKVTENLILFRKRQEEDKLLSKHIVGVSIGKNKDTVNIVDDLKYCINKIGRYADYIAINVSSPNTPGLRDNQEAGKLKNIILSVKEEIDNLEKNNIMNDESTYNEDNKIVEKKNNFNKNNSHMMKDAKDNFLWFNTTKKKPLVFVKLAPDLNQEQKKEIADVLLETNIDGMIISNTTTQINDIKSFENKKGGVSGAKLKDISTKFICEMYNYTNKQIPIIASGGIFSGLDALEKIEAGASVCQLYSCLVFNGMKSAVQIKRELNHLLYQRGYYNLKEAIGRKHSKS
Chain of E3 ubiquitin-protein ligase XIAP (Homo sapiens) (P98170 whole entry, looked up): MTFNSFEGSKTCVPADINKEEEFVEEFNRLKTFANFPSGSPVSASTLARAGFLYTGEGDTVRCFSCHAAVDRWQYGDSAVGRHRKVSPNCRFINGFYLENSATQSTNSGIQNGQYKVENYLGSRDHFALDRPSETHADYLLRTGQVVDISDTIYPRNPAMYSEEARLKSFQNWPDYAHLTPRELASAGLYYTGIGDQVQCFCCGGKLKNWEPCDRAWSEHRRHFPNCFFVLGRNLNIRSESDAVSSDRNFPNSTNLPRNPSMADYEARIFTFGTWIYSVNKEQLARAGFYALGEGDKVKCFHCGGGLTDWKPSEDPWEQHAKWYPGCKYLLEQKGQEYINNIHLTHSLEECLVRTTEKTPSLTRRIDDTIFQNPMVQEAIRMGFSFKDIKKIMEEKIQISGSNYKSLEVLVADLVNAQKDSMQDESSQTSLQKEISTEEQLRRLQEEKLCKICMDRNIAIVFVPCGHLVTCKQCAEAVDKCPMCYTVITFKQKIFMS

Consider `COC(=O)CC=C[C@@H](C)[C@@H](C=NOC(C)CN1CCCCc2nc(C)c(C)cc21)OC` (stereo not given in full), for which the z-score was -0.264 in assay [1]; -0.927 (inactive) in assay [2]; 0.0144 (inactive) in assay [3]; -0.0417 (inactive) in assay [5]; -0.46 (inactive) in [6]; 0.324 (inactive) in assay [7]. Besides, the z-score in assay [8] was 0.257 (inactive); in assay [9], -0.0511. In addition, the composite z-score in assay [4] was 0.244 (inactive); in assay [10] it was -0.459.

Turning to `CCc1cc2c(nc1CC)CCN(CCC(C)=NOC(C)CN1CCCCc3nc(C)c(C)cc31)C2` (stereo not given), the z-score in assay [1] was 0.465; in [2], -1.61 (inactive); in assay [3], 0.0376 (inactive); in assay [5], 0.417 (inactive); in assay [6] it was 1.18 (inactive); in assay [7] it was -0.148 (inactive). The z-score in [8] is -1.83 (inactive); in assay [9], 0.825. In addition, the composite z-score in [4] is 0.0164 (inactive); in assay [10], -0.02.

In the case of `O=C1C2=CC[C@H]3C(=O)N(Cc4ccccc4)C(=O)[C@H]3[C@H]2[C@H](O)[C@@H]2O[C@H]12`, the z-score in assay [1] was 0.35; in assay [2], -2.16 (inactive); in assay [3] it was -5.73 (inactive); in [5] it was 0.0821 (inactive); in assay [6], -1.22 (inactive); in [7], -0.416 (inactive). Moreover, the z-score in assay [8] is -0.425 (inactive); in assay [9] it was -3.38. The composite z-score in assay [4] was -1.59 (inactive); in [10], 0.0006.

Turning to `CC(C)CON=C1C[C@@H](O)[C@@H](O)[C@@H]2[C@@H]3C(=O)N(Cc4ccc5c(c4)OCO5)C(=O)[C@@H]3CC[C@@H]12`, the z-score in assay [1] is 0.344; in assay [2] it was 0.793 (inactive); in assay [3], 0.61 (inactive); in assay [5] it was -0.249 (inactive); in [6] it was 0.64 (inactive); in assay [7], 0.146 (inactive). Besides, the z-score in [8] was -0.563 (inactive); in assay [9], -0.0253. The composite z-score in assay [4] is 0.0312 (inactive); in assay [10] it was -0.102.

As for `C=C(C)C(=O)OC[C@H]1CN2[C@@H](CC[C@@H](C)[C@@H]2c2ccc(Br)cc2)C(=O)O1`, the z-score was 0.497 in [1]; -1.84 (inactive) in [2]; -0.255 (inactive) in assay [3]; -0.136 (inactive) in [5]; 0.912 (inactive) in assay [6]; 0.644 (inactive) in assay [7]. Moreover, the z-score in assay [8] is -1.77 (inactive); in assay [9] it was -0.314. In addition, the composite z-score in assay [4] was 0.672 (inactive); in assay [10] it was 0.256.

With `CC(=O)OC[C@H]1O[C@H](CC=NO[C@H](C)c2cn([C@@H]3COC[C@H]3O)nn2)C=C[C@@H]1OC(C)=O`, the z-score in assay [1] was -0.648; in assay [2], -0.199 (inactive); in assay [3], 0.134 (inactive); in [5], 0.441 (inactive); in [6] it was -1.9 (inactive); in assay [7] it was -0.716 (inactive). Also, the z-score was -0.743 (inactive) in assay [8] and 0.0142 in assay [9]. Besides, the composite z-score in assay [4] was -1.64 (inactive); in [10], -0.0447.

Consider `O=C1C2=CC[C@H]3C(=O)N(c4ccc(F)cc4F)C(=O)[C@H]3[C@H]2[C@H](O)[C@@H]2O[C@H]12`, for which the z-score in assay [1] was 0.0059; in [2], -0.448 (inactive); in assay [3], -0.874 (inactive); in [5] it was -0.307 (inactive); in assay [6] it was -0.592 (inactive); in assay [7], -0.401 (inactive). The z-score in assay [8] was -0.0889 (inactive); in assay [9] it was -0.035. Besides, the composite z-score in assay [4] was -0.166 (inactive); in assay [10], 0.104.

On to `COC(=O)[C@H](C)NC(=O)CCC1CC(OC(=O)NCCc2ccc(F)cc2)CC2(CCCC(COC(=O)NCC3CCCCC3)O2)O1` (stereo not given in full), for which the z-score in assay [1] was 0.427; in assay [2], -0.491 (inactive); in [3], 1.05 (inactive); in assay [5], -0.919 (inactive); in assay [6], 0.363 (inactive); in assay [7] it was -0.603 (inactive). Moreover, the z-score was -0.741 (inactive) in [8] and 0.13 in assay [9]. The figures for the composite z-score in [4] and in assay [10] were -2.53 (inactive) and 0.514, respectively.

Regarding `CCOC(=O)CCN1C(=O)[C@H]2[C@H]3[C@H](O)[C@H](O)CC(=NNC(=O)OCc4ccc(OC)cc4)[C@H]3CC[C@H]2C1=O`, the z-score in assay [1] was 0.0785; in assay [2] it was -3 (inactive); in assay [3], -0.451 (inactive); in assay [5], 1.07 (inactive); in assay [6], -0.595 (inactive); in [7] it was -0.653 (inactive). Further, the z-score was -0.652 (inactive) in [8] and -0.244 in assay [9]. Also, the composite z-score in assay [4] is 0.0913 (inactive); in assay [10], 0.12.

As to `C=CCOCC1CN2[C@@H](CC[C@@H](C)[C@@H]2c2ccc(Br)cc2)C(=O)O1` (stereo not given in full), the z-score in assay [1] is 0.685; in assay [2], -0.139 (inactive); in assay [3] it was 0.824 (inactive); in assay [5] it was 0.013 (inactive); in assay [6], 1.14 (inactive); in assay [7] it was 0.622 (inactive). Further, the z-score in [8] was -0.0542 (inactive); in assay [9], 1.49. Also, the figures for the composite z-score in assay [4] and in [10] were -0.959 (inactive) and -0.184, respectively.

As for `CC(C)[C@@H](OCc1ccccc1)[C@H](C)C=NOC[C@@H](O)[C@H]1O[C@@H]2OC(C)(C)O[C@@H]2[C@H]1O`, the z-score in assay [1] was -0.752; in assay [2], -0.848 (inactive); in assay [3], -0.587 (inactive); in assay [5] it was 0.241 (inactive); in assay [6] it was 1.28 (inactive); in assay [7], 0.0024 (inactive). The z-score was -1.79 (inactive) in assay [8] and -0.766 in [9]. In addition, the composite z-score was 0.188 (inactive) in [4] and 0.191 in assay [10].

With `COC(=O)[C@@H]1CC[C@H](C)[C@@H](c2ccc(Br)cc2)N1C[C@@H](O)CN=[N+]=[N-]`, the z-score is -0.36 in [1]; -11.9 (active) in [2]; 0.506 (inactive) in [3]; 0.733 (inactive) in assay [5]; -0.492 (inactive) in [6]; -1.47 (inactive) in assay [7]. For the same compound, the results for the z-score in [8] and in [9] were -2.14 (inactive) and -0.0718, respectively. The composite z-score was -3.04 (inactive) in [4] and -0.0118 in assay [10].
